# From PubChem BioAssay
# Values joined by “and” are separate entries in the source; they are usually repeats but may differ in a detail not shown here. Equal values may be shown once. Active and inactive are the calls of the source. Rule as the data show it, unless noted: active = nuclear beta-catenin stimulation mostly above about 4.2% (no sharp cut-off); inactive = mostly below about 10%.
# What was measured:
# [1] = Wnt pathway potentiators raising nuclear beta-catenin – imaging, WNT3A-conditioned medium, mouse C2C12, NPC library, primary screen (AID 1117326); conditions: stronger effect = higher value
# [2] = stimulators of insulin release from INS-1E, primary screen, cell-based, 5 mM glucose, NPC library (AID 1117329;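 active = compound raises insulin release from rat beta cells at 5 mM glucose, no numeric limit stated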); conditions: rat INS-1E insulin secretion, at 10 µM, stronger effect = higher value
# [3] = GLP1 release stimulators, primary, NCI-H716, NPC library (AID 1117341;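 active = compound raises GLP1 secretion from the human gut endocrine cells, with no numeric limit stated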); conditions: NCI-H716 cells, at 10 µM, stronger effect = higher value
# [4] = growth inhibition of GSK3B-pretreated HCT116 cells – cell-based, CellTiter-Glo, 0.2 to 20 µM (AID 1117336;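 active = compounds lowering colon cancer cell viability after pretreatment blocking the GSK3B kinase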); conditions: HCT116 viability after GSK3B inhibitor, at 20 µM, stronger effect = higher value
# [5] = inhibition of endothelial tube formation, primary screen, imaging, VEGF stimulated, CD31 staining, tube area, NPC library (AID 1117340;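 active = compound that reduces growth-factor-driven endothelial tube area in a mixed cell culture, no cutoff stated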); conditions: VEGF-stimulated ADSC/ECFC co-culture, at 10 µM, stronger effect = higher value
# [6] = HCT116 colon cancer cell growth inhibition, primary screen, CellTiter-Glo luminescence, NPC library (AID 1117342;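 active = compounds that lower survival of HCT116 colon cancer cells in the luminescence readout, no numeric limit stated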); conditions: at 20 µM (top of the series)
# [7] = reduced SW480 viability measured with CellTiter-Glo, NPC library, primary (AID 1117343;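 active = compounds that lower viability of the colon cancer cells in the luminescence readout, with no numeric limit stated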); conditions: CellTiter-Glo luminescence; at 20 µM (top of the series) unless noted
# [8] = NPC library primary testing for decreased DLD-1 cell viability via CellTiter-Glo (AID 1117346;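 active = compounds that lower survival of DLD-1 colon cancer cells in the luminescence readout, no cutoff given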); conditions: DLD-1 viability, CellTiter-Glo luminescence; at 20 µM (top of the series)
# [9] = viability loss with induced miR-34 in A549 – imaging, A549 dox-inducible miR-34, nuclei and caspase counts, primary screen (AID 1347080;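 active = compounds whose cell count with miR-34 switched on is under 0.7 times the count with it off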); conditions: A549 miR-34 inducible, Hoechst nuclei count, 48 h
# [10] = MELAS cybrid and Rieske KO viability enhancers – cell-based, MELAS cybrids, Rieske KO mouse fibroblasts, CellTiter-Glo, primary screen (AID 1508586;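 active = mean z-score across replicates of 1.96 or higher in either the MELAS or the Rieske mutant cell line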;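 also: z relative to plate mean and SD of compound and empty wells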); conditions: low glucose
# [11] = galactose survival enhancers in mitochondrial complex I cybrids – cell-based, galactose medium, ATP luminescence, primary screen (AID 1645843;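 active = z-score of at least 1.8 in each of two replicates, scored against plate mean and spread of sample wells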;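 also: positive z means more ATP and so rescue of galactose-driven cybrid death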); conditions: complex I mutant cybrid cells, 72 h, stronger effect = higher value
# [12] = biological target: NAD(+) hydrolase SARM1 (Homo sapiens) (UniProt Q6SZW1); experiment: blocking NAD cleavage by SARM1 SAM-TIR – cell lysate, NAD-Glo luminescence (AID 1508614;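 active = compound whose remaining NAD level is above about 45 nM, limit read from the data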;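 also: higher remaining NAD means stronger inhibition of SARM1 NADase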); conditions: SAM-TIR HEK293T lysate NADase, at 1 µM, stronger effect = higher value
# [13] = biological target: Mitogen-activated protein kinase 7 (Homo sapiens) (UniProt Q13164); experiment: Gal4-ERK5 driven luciferase induction – cell-based, HTS, primary screen (AID 1508626;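 active = luciferase signal above three times the same-plate solvent-only control wells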;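 also: luciferase driven by Gal4-ERK5 fusion binding five Gal4 sites before minimal TATA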); conditions: HeLa Gal4-ERK5 transactivation, 18 h, at 5 µM, stronger effect = higher value
# [14] = P. berghei load reduction in hepatocytes – cell-based, HepG2, luciferase luminescence, HepG2 viability, primary screen (AID 624349; in the data active = parasite load remaining mostly below about 12%, no sharp cut-off; inactive = mostly above about 10%;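 also: 100% = mean of DMSO negative control wells on the same plate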); conditions: P. berghei liver stage in HepG2, luciferase luminescence, concentration not given here; parasite load remaining: stronger effect = lower value; viability: measured here: HepG2 viability without parasites
# [15] = compounds altering viability of human ES cells (AID 493140; call rule not given here;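 also: cells exposed to compounds for four days before counting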); conditions: human embryonic stem cell survival screen; stronger effect = higher value
# [16] = EMT-state selective cytotoxicity in co-culture – imaging, PC-3E GFP, TEM4-18 mCherry, primary screen (AID 1345086;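 active = compounds killing one labelled cell type while sparing the other, by normalised counts and ratio limits, not self-fluorescent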;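 as to all read-outs here: cells exposed to compound for 72 h before imaging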;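 as to red/green cell ratio (normalised): normalised mesenchymal count divided by normalised epithelial count so high means epithelial killing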); conditions: PC-3E GFP / TEM4-18 mCherry co-culture, imaging cell counts, at 1 µM; for red/green cell ratio (normalised): actives lie on both sides, counts scaled to control wells, 1 = unselective
# [17] = biological target: 6-phosphogluconate dehydrogenase, decarboxylating (Homo sapiens) (UniProt P52209); experiment: inhibition of human phosphogluconate dehydrogenase – biochemical, recombinant enzyme, NADPH absorbance, primary screen (AID 1159550;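 active = at least 20% inhibition of 6-phosphogluconate dehydrogenase activity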); conditions: recombinant 6PGD, NADPH absorbance 341 nm; at 10 µM; stronger effect = higher value
# [18] = stronger effect = lower value, cell number ratio, induced over uninduced
# [19] = measured here: relative caspase fold change +Dox/-Dox
# [20] = measured here: total cells with miR-34 induction, stronger effect = lower value
# [21] = measured here: total cells without miR-34 induction
# [22] = MELAS cybrid survival, CellTiter-Glo 48 h, stronger effect = higher value
# [23] = Rieske KO mouse fibroblast survival, CellTiter-Glo 72 h
# [24] = measured here: epithelial PC-3E GFP cell survival
# [25] = measured here: mesenchymal TEM4-18 mCherry cell survival
# Chain of NAD(+) hydrolase SARM1 (Homo sapiens) (Q6SZW1 whole entry, looked up, the tested form may be a part): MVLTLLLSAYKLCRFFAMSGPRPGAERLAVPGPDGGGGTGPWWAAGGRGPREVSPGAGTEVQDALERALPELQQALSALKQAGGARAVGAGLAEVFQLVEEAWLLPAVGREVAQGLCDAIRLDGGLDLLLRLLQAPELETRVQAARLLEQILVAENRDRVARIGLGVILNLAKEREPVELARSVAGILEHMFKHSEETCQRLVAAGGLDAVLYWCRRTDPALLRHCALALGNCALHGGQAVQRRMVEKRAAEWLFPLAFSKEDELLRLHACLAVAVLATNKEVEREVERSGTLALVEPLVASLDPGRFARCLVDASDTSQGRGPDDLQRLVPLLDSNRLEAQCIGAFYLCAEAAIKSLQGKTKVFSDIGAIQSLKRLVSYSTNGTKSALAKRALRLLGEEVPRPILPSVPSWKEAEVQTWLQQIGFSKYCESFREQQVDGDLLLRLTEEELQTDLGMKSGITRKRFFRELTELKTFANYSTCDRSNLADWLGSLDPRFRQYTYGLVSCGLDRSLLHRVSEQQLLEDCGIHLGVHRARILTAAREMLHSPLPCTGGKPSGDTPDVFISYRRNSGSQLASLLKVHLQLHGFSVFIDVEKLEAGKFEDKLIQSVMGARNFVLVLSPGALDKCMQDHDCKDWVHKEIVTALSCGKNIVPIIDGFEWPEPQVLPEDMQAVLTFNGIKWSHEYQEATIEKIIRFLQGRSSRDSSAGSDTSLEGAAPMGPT
# Chain of Mitogen-activated protein kinase 7 (Homo sapiens) (Q13164 whole entry, looked up, the tested form may be a part): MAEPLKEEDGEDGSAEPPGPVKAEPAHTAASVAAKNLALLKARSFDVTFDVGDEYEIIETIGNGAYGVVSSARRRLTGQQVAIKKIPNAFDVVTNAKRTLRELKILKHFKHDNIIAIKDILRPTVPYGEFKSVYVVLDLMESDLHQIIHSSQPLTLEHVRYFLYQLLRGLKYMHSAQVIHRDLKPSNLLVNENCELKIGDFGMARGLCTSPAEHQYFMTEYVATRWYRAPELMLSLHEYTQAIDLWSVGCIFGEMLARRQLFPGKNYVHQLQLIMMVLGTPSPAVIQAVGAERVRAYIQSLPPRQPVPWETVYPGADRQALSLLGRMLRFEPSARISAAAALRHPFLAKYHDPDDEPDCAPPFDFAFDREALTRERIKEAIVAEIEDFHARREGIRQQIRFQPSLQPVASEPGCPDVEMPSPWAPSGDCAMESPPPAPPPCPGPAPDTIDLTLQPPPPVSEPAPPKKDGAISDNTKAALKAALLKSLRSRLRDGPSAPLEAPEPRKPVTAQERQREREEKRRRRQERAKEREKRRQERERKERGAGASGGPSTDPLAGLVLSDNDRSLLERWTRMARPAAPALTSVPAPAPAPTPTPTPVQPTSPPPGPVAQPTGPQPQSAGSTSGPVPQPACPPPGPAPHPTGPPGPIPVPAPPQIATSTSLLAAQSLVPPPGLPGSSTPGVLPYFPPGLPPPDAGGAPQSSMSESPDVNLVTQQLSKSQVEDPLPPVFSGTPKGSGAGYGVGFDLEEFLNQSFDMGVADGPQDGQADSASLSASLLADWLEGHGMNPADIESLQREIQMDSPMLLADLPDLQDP
# Chain of 6-phosphogluconate dehydrogenase, decarboxylating (Homo sapiens) (P52209 whole entry, looked up): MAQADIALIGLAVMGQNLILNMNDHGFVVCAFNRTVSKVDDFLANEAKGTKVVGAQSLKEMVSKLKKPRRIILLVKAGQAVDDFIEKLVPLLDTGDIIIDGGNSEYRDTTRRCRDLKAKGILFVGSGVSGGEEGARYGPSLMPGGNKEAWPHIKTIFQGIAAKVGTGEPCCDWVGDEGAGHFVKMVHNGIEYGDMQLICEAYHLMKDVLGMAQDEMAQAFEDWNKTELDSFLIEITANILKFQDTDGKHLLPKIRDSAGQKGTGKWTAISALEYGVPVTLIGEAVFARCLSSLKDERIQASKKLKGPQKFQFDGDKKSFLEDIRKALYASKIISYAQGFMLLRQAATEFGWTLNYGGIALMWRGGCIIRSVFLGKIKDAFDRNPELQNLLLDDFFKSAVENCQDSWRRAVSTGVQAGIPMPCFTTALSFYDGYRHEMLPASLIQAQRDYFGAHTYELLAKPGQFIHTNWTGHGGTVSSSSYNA
smiles,measurement,setting,value
CCC=CCC=CCC=CCCCCCCCC(=O)O,nuclear beta-catenin stimulation,[1]; at 10 µM,-0.2% (inactive)
same,nuclear beta-catenin stimulation,"[1]; stimulation, at 2 µM",0%
same,insulin secretion stimulation,[2],2.65% (inactive)
same,GLP1 secretion stimulation,[3],12.4% (inactive)
Cc1cc(OI)c(C(C)C)cc1-c1cc(C(C)C)c(OI)cc1C,nuclear beta-catenin stimulation,[1]; at 10 µM,0% (inactive)
same,nuclear beta-catenin stimulation,"[1]; stimulation, at 2 µM",5.1%
same,viability decrease,[4],13.9% (inactive)
same,tube area decrease,[5],4.7% (inactive)
same,inhibition of viability,[6],-41.6% (inactive)
same,viability decrease (inhibition),[7],10.4% (inactive)
same,viability decrease (inhibition),[8],18.8% (inactive)
CCCCCCCCCCCCCCCC(=O)OCC=C(C)C=CC=C(C)C=CC1=C(C)CCCC1(C)C,nuclear beta-catenin stimulation,[1]; at 10 µM,-1.5% (inactive)
same,nuclear beta-catenin stimulation,"[1]; stimulation, at 2 µM",-0.3%
same,insulin secretion stimulation,[2],1.2% (inactive)
same,GLP1 secretion stimulation,[3],2.7% (inactive)
C/C(=N\O)[C@@H](C)NCC(C)(C)CN[C@H](C)/C(C)=N/O,nuclear beta-catenin stimulation,[1]; at 10 µM,1.5% (inactive)
same,nuclear beta-catenin stimulation,"[1]; stimulation, at 2 µM",-1.3%
same,insulin secretion stimulation,[2],1.9% (inactive)
same,GLP1 secretion stimulation,[3],-8.7% (inactive)
CC(=O)NC(=O)c1ccccc1O,nuclear beta-catenin stimulation,[1]; at 10 µM,4.6% (inactive)
same,nuclear beta-catenin stimulation,"[1]; stimulation, at 2 µM",0.9%
same,insulin secretion stimulation,[2],-0.5% (inactive)
same,GLP1 secretion stimulation,[3],-0.9% (inactive)
CNS(=O)(=O)CCc1ccc2[nH]cc(C3CCN(C)CC3)c2c1,nuclear beta-catenin stimulation,[1]; at 10 µM,0.7% (inactive)
same,nuclear beta-catenin stimulation,"[1]; stimulation, at 2 µM",0.4%
same,insulin secretion stimulation,[2],0.5% (inactive)
same,GLP1 secretion stimulation,[3],-4.5% (inactive)
same,fold change,[9]; [18],1.03 (inactive) and 0.889 (inactive)
same,fold change,[9]; [19],0.856 and 0.863
same,cell count,[9]; [20],10300 and 7800
same,cell count,[9]; [21],9960 and 8780
same,z-score,[10]; [22],-0.419 (inactive)
same,z-score,[10]; [23],0.51
same,z-score,[11],-0.035 (inactive)
CCCCCCCC(=O)OCC(COC(=O)CCCCCCC)OC(=O)CCCCCCC,nuclear beta-catenin stimulation,[1]; at 10 µM,-0.5% (inactive)
same,nuclear beta-catenin stimulation,"[1]; stimulation, at 2 µM",-1.9%
same,insulin secretion stimulation,[2],0.2% (inactive)
same,GLP1 secretion stimulation,[3],-5.4% (inactive)
Cc1c(O)cc2c(c1C)O[C@](C)(CCC[C@H](C)CCC[C@H](C)CCCC(C)C)CC2,nuclear beta-catenin stimulation,[1]; at 10 µM,0.3% (inactive)
same,nuclear beta-catenin stimulation,"[1]; stimulation, at 2 µM",-0.6%
same,insulin secretion stimulation,[2],0.7% (inactive)
same,GLP1 secretion stimulation,[3],9.2% (inactive)
CC(C)(CO)[C@@H](O)C(=O)NCCC(=O)NCCSSCCNC(=O)CCNC(=O)[C@H](O)C(C)(C)CO,nuclear beta-catenin stimulation,[1]; at 10 µM,0% (inactive)
same,nuclear beta-catenin stimulation,"[1]; stimulation, at 2 µM",-1.3%
same,insulin secretion stimulation,[2],0.15% (inactive)
same,GLP1 secretion stimulation,[3],2% (inactive)
same,remaining NAD,[12],10 nM (inactive)
same,luciferase signal,[13],160 AU (active)
O=C(O)CCC(=O)OC[C@@H](NC(=O)C(Cl)Cl)[C@H](O)c1ccc([N+](=O)[O-])cc1,parasite load remaining,[14],75.9% (inactive) and 67.1% (inactive)
same,viability,[14],75.5% and 91.9%
same,nuclear beta-catenin stimulation,[1]; at 10 µM,2.4% (inactive)
same,nuclear beta-catenin stimulation,"[1]; stimulation, at 2 µM",0.4%
same,insulin secretion stimulation,[2],0% (inactive)
same,GLP1 secretion stimulation,[3],4.4% (inactive)
same,fold change,[9]; [18],0.886 (inactive)
same,fold change,[9]; [19],1.1
same,cell count,[9]; [20],11000
same,cell count,[9]; [21],12500
same,remaining NAD,[12],10 nM (inactive)
same,luciferase signal,[13],44 AU (inactive)
Cn1cc(S(C)=O)c(=O)c2ccc(F)cc21 (configuration not stated),nuclear beta-catenin stimulation,[1]; at 10 µM,0.3% (inactive)
same,nuclear beta-catenin stimulation,"[1]; stimulation, at 2 µM",10.4%
same,viability decrease,[4],-6.9% (inactive)
same,tube area decrease,[5],1.1% (inactive)
same,inhibition of viability,[6],4.2% (inactive)
same,viability decrease (inhibition),[7],-1.3% (inactive)
same,viability decrease (inhibition),[8],-1.8% (inactive)
CCCCN1CCCC1C(=O)Nc1c(C)cc(C)cc1C (configuration not stated),nuclear beta-catenin stimulation,[1]; at 10 µM,1% (inactive)
same,nuclear beta-catenin stimulation,"[1]; stimulation, at 2 µM",-0.4%
same,insulin secretion stimulation,[2],0% (inactive)
same,GLP1 secretion stimulation,[3],-3.8% (inactive)
CC(=O)N(CC(O)CN(C(C)=O)c1c(I)c(C(=O)NCC(O)CO)c(I)c(C(=O)NCC(O)CO)c1I)c1c(I)c(C(=O)NCC(O)CO)c(I)c(C(=O)NCC(O)CO)c1I (configuration not stated),survival,[15],2.67 (inactive)
same,parasite load remaining,[14],80.7% (inactive)
same,viability,[14],90.6%
same,nuclear beta-catenin stimulation,[1]; at 10 µM,0.8% (inactive)
same,nuclear beta-catenin stimulation,"[1]; stimulation, at 2 µM",1.9%
same,insulin secretion stimulation,[2],0.95% (inactive)
same,GLP1 secretion stimulation,[3],2% (inactive)
same,red/green cell ratio (normalised),[16],1.05 (inactive)
same,normalised cell number,[16]; [24],1
same,normalised cell number,[16]; [25],1.05
same,fold change,[9]; [18],0.892 (inactive)
same,fold change,[9]; [19],0.943
same,cell count,[9]; [20],8820
same,cell count,[9]; [21],9890
same,z-score,[10]; [22],0.435 (inactive)
same,z-score,[10]; [23],-0.343
same,remaining NAD,[12],10 nM (inactive)
Cc1ccc(O)cc1,parasite load remaining,[14],125% (inactive) and 76.1% (inactive)
same,viability,[14],68.3% and 96.4%
same,nuclear beta-catenin stimulation,[1]; at 10 µM,0.9% (inactive)
same,nuclear beta-catenin stimulation,"[1]; stimulation, at 2 µM",13.3%
same,viability decrease,[4],4.4% (inactive)
same,tube area decrease,[5],-11.8% (inactive)
same,inhibition of viability,[6],13.6% (inactive)
same,viability decrease (inhibition),[7],-6.4% (inactive)
same,viability decrease (inhibition),[8],-0.4% (inactive)
same,inhibition,[17],-1.83% (inactive)
same,red/green cell ratio (normalised),[16],1.31 (inactive)
same,normalised cell number,[16]; [24],1.05
same,normalised cell number,[16]; [25],1.37
same,fold change,[9]; [18],0.843 (inactive)
same,fold change,[9]; [19],3.01
same,cell count,[9]; [20],10700
same,cell count,[9]; [21],12700
Cc1cccc(Nc2cc(Cl)nc(SCC(=O)O)n2)c1C,survival,[15],88 (inactive)
same,nuclear beta-catenin stimulation,[1]; at 10 µM,-0.3% (inactive)
same,nuclear beta-catenin stimulation,"[1]; stimulation, at 2 µM",0.2%
same,insulin secretion stimulation,[2],-0.2% (inactive)
same,GLP1 secretion stimulation,[3],-3.8% (inactive)
same,z-score,[10]; [22],-0.392 (inactive)
same,z-score,[10]; [23],-0.362
same,z-score,[11],0.215 (inactive)
CCCCCCCCCCCCCCCCCCOP(=O)([O-])OC1CC[N+](C)(C)CC1,nuclear beta-catenin stimulation,[1]; at 10 µM,-0.8% (inactive)
same,nuclear beta-catenin stimulation,"[1]; stimulation, at 2 µM",-1%
same,insulin secretion stimulation,[2],0.3% (inactive)
same,GLP1 secretion stimulation,[3],0.4% (inactive)
FC(F)(F)C(F)(F)C(F)(F)C(F)(F)C(F)(F)C(F)(F)C(F)(F)C(F)(F)Br,nuclear beta-catenin stimulation,[1]; at 10 µM,-0.6% (inactive)
same,nuclear beta-catenin stimulation,"[1]; stimulation, at 2 µM",11.4%
same,viability decrease,[4],8.2% (inactive)
same,tube area decrease,[5],-4.5% (inactive)
same,inhibition of viability,[6],12.1% (inactive)
same,viability decrease (inhibition),[7],-4.8% (inactive)
same,viability decrease (inhibition),[8],7.2% (inactive)
O=C(CCCN1CCC(O)(c2cccc(C(F)(F)F)c2)CC1)c1ccc(F)cc1,parasite load remaining,[14],27% (inactive)
same,viability,[14],66%
same,nuclear beta-catenin stimulation,[1]; at 10 µM,14.8% (inactive)
same,nuclear beta-catenin stimulation,"[1]; stimulation, at 2 µM",-1.1%
same,insulin secretion stimulation,[2],-0.35% (inactive)
same,GLP1 secretion stimulation,[3],5.6% (inactive)
same,fold change,[9]; [18],1.01 (inactive) and 0.873 (inactive)
same,fold change,[9]; [19],0.77 and 1.63
same,cell count,[9]; [20],10300 and 9050
same,cell count,[9]; [21],10200 and 10400
same,z-score,[10]; [22],-0.508 (inactive)
same,z-score,[10]; [23],-1.07
same,z-score,[11],-1 (inactive) and -0.885 (inactive)
